Screens as filed in PubChem.
Shown is part of a subset that was picked to be rich in hits.
IDE exosite FP = exo-site inhibitors of human insulin-degrading enzyme; P14735; purified IDE, FL-6b probe fluorescence polarization; active compounds read low; z-score at 20 µM; actives 6.3% (n = 17,000); AID 1259349;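 active = z-score of -3 or lower, meaning strong loss of probe binding signal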;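 note: His-tagged human IDE residues 42-1019 made in E. coli with 30 nM FL-6b probe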
Target sequence (P14735 42-1019 limits assumed): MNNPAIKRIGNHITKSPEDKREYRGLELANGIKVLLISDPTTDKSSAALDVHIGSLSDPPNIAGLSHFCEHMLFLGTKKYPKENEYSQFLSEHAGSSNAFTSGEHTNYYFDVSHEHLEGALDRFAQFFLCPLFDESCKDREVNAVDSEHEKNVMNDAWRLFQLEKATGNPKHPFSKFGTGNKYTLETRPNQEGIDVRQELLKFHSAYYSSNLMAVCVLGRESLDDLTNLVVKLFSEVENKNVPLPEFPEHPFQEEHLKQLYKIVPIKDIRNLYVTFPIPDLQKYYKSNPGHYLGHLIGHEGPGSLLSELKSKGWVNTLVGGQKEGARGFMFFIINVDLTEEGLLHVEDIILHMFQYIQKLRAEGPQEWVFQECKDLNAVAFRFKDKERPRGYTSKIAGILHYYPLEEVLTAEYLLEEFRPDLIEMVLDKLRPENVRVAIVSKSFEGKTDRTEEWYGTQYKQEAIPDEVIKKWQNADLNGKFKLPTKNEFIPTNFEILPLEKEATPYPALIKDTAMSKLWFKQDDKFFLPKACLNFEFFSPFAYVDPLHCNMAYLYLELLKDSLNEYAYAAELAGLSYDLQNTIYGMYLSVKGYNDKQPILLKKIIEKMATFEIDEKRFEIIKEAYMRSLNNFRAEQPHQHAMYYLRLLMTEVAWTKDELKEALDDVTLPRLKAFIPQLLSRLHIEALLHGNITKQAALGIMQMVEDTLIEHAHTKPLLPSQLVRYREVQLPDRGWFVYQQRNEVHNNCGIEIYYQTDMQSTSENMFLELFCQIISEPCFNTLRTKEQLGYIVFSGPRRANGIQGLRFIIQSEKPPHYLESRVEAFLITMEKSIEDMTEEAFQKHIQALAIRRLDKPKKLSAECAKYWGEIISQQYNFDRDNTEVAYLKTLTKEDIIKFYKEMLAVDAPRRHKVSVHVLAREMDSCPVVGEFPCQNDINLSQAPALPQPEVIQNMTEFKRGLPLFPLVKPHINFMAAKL
The depositor's hits bear a star; ! = repeats disagree.

SMILES	IDE exosite FP
COc1cccc(C#Cc2ccc([C@@H]3[C@@H](CO)N4C(=O)CN(C(=O)Cc5cccnc5)C[C@@H]34)cc2)c1	-1.4
CN(C)CC#Cc1ccc([C@@H]2[C@H](CO)N3CCCCN(S(=O)(=O)c4ccccc4F)C[C@@H]23)cc1	-1
O=C(C1CCOCC1)N1CC(=O)N2[C@H](CO)[C@H](c3ccc(Br)cc3)[C@H]2C1	0.69
COCC(=O)N(C[C@@H]1[C@@H](c2ccccc2)[C@H](CO)N1C(=O)NC(C)C)C(C)C	-1.5
CCC(=O)N1[C@H](CO)[C@H]2c3ccccc3N(C(=O)c3cnccn3)C[C@H]21	2
CO[C@H]1CN(C)C(=O)c2ccc(NC(=O)Nc3ccccc3Cl)cc2OC[C@@H](C)NC[C@@H]1C	-0.96
O=C(Nc1ccc(F)cc1)N1[C@@H]2CNC[C@H]1C2c1ccc(-c2cccnc2)cc1 (stereo not given in full)	-0.059
O=C(c1cccc(F)c1)N1CC(=O)N2[C@H](CO)[C@H](c3ccc(/C=C/c4ccccc4)cc3)[C@@H]2C1	-2.7
N#C[C@@H]1[C@@H](c2ccccc2)[C@@H](CO)N1S(=O)(=O)Cc1ccccc1	0.68
CC(C)NC(=O)N1CCCCN2[C@@H](CO)[C@H](c3ccc(C#C[C@@H](C)O)cc3)[C@@H]2C1	1.4
CC(C)NC(=O)N1CCCCN2[C@H](C1)[C@@H](c1ccc(C#Cc3ccccc3)cc1)[C@@H]2CO	-3.7*
CC(C)(O)C#Cc1ccc([C@@H]2[C@@H](CO)N3CCCCN(C(=O)c4cccnc4)C[C@H]23)cc1	3.5
O=C(C1CCC1)N1CC(=O)N2[C@H](CO)[C@@H](c3ccc(-c4cccnc4)cc3)[C@@H]2C1	-1.9
O=C(C1CCOCC1)N1CC(=O)N2[C@H](CO)[C@@H](c3ccc(C#CC4CC4)cc3)[C@H]2C1	3.1
Cc1ccccc1-c1ccc([C@@H]2[C@@H](CO)N3CCCCN(C(=O)Nc4ccc(F)cc4)C[C@@H]23)cc1	0.29
O=C(NC1CCCCC1)N1CC(=O)N2[C@@H](CO)[C@H](c3ccc(-c4ccncc4)cc3)[C@@H]2C1	-0.0019
COc1ccc(NC(=O)N2CC(=O)N3[C@@H](CO)[C@H](c4ccc(C5=CCCC5)cc4)[C@@H]3C2)cc1	-0.8
O=S(=O)(c1ccc(F)cc1)N1CCCCN2[C@H](CO)[C@@H](c3ccc(-c4ccccc4)cc3)[C@H]2C1	3.5
CC(C)CC#Cc1ccc([C@H]2[C@H](CO)N3C(=O)CN(C(=O)NC4CCCCC4)C[C@@H]23)cc1	0.26
O=C(NC1CCCC1)N1CC(=O)N2[C@H](C1)[C@@H](c1ccc(-c3cccnc3)cc1)[C@@H]2CO	-5.8*
O=C(c1cccnc1)N1CC(=O)N2[C@H](CO)[C@H](c3ccc(-c4ccc(F)cc4)cc3)[C@@H]2C1	0.28
CCS(=O)(=O)N1CCCCN2[C@H](CO)[C@@H](c3ccc(C#Cc4ccccc4OC)cc3)[C@H]2C1	-6.5*
CN(C)CC(=O)N1CCCCN2[C@H](CO)[C@@H](c3ccc(/C=C/c4ccccc4)cc3)[C@@H]2C1	-12*
C/C=C/c1ccc(C2[C@H]3CNC[C@@H]2N3C(=O)Nc2ccc3c(c2)OCO3)cc1 (stereo not given in full)	-0.41
N#C[C@@H]1[C@@H](c2ccc(-c3ccccc3F)cc2)[C@H](CO)N1C(=O)C1CC1	-3.1*
SMILES	IDE exosite FP
C[C@@H]1CN([C@H](C)CO)C(=O)c2cc(/C=C/c3ccccc3)cnc2O[C@H]1CN(C)S(=O)(=O)c1ccccc1F	-4.6*
O=C(NC[C@H]1N[C@H](CO)[C@@H]1c1ccccc1)C1CC1	3
CN1C(=O)c2cc(NS(C)(=O)=O)ccc2OC[C@@H]2O[C@@H](CC(=O)N3CCOCC3)CC[C@@H]21	-5.1*
CCC(=O)N1[C@H](CN(C)C(C)=O)[C@H](c2ccc(C3=CCCC3)cc2)[C@@H]1CO	0.73
O=C(NC1CCCC1)N1CC(=O)N2[C@H](CO)[C@@H](c3ccc(-c4ccncc4)cc3)[C@H]2C1	1.1
O=C(C[C@@H]1C=C[C@@H](NC(=O)Nc2ccc3c(c2)OCO3)[C@H](CO)O1)NCCCN1CCOCC1	1.6
O=C(c1cccnc1)N1CC(=O)N2[C@@H](CO)[C@H](c3ccc(-c4ccccc4F)cc3)[C@@H]2C1	0.46
O=C(c1cccnc1)N1CC(=O)N2[C@H](CO)[C@@H](c3ccc(/C=C/c4ccccc4)cc3)[C@H]2C1	-5.4*
O=C(C1CC1)N1CC(=O)N2[C@H](CO)[C@H](c3ccc(Br)cc3)[C@H]2C1	2.5
COc1cccc(C#Cc2ccc([C@H]3[C@@H](CO)N4C(=O)CN(C(=O)Cc5ccccc5)C[C@@H]34)cc2)c1	1.4
CCS(=O)(=O)N1CCCCN2[C@H](CO)[C@H](c3ccc(C#Cc4ccccc4OC)cc3)[C@H]2C1	-9.2*
COCC(=O)N1CC(=O)N2[C@@H](CO)[C@@H](c3ccc(C#Cc4cccnc4)cc3)[C@@H]2C1	-0.85
COc1cccc(-c2ccc([C@H]3[C@H](CO)N4C(=O)CN(C(=O)CN5CCOCC5)C[C@@H]34)cc2)c1	-3.4*
COc1cccc(C#Cc2ccc([C@@H]3[C@@H](CO)N4C(=O)CN(C(C)=O)C[C@@H]34)cc2)c1	-7.5*
OC[C@H]1[C@H]2c3ccccc3NC[C@H]2N1CC1CCOCC1	2.4
COc1cc(CN2CC3(CN(C(=O)Nc4c(C)noc4C)C3)c3c([nH]c4cc(OC)ccc34)[C@H]2CO)cc(OC)c1	0.21
COc1ccc(S(=O)(=O)N2C[C@H](O)COC[C@@H]3O[C@H](CC(=O)N[C@@H]4CCN(Cc5ccccc5)C4)CC[C@H]32)cc1	0.32
CCCC#Cc1ccc([C@H]2[C@H](CO)N3CCCCN(Cc4cccnc4)C[C@@H]23)cc1	0.4
O=C(C1CC1)N1CC(=O)N2[C@@H](CO)[C@@H](c3ccc(C#Cc4cccc(F)c4)cc3)[C@@H]2C1	-4.7*
COc1cccc(C#Cc2ccc([C@@H]3[C@@H](CO)N4C(=O)CN(C(=O)c5ccccc5)C[C@H]34)cc2)c1	0.1
C[C@@H](O)C#Cc1ccc([C@@H]2[C@H]3CN(C(=O)c4cccc(F)c4)CCCCN3[C@H]2CO)cc1	0.25
COCC#Cc1ccc([C@H]2[C@H]3CN(C(=O)COC)CCCCN3[C@H]2CO)cc1	2.4
CN1C(=O)c2cc(NS(C)(=O)=O)ccc2OC[C@H]2O[C@H](CC(=O)N3CCOCC3)CC[C@H]21	-1
O=C(Cc1ccccn1)N1CC(=O)N2[C@H](CO)[C@@H](c3ccc(-c4ccc(F)cc4)cc3)[C@H]2C1	3.3
CC(C)N(C[C@H]1N[C@H](CO)[C@@H]1c1ccc(C2=CCCCC2)cc1)C(=O)CN(C)C	2.3
SMILES	IDE exosite FP
O=C(Cc1ccncc1)N1CC(=O)N2[C@H](CO)[C@H](c3ccc(-c4cccc(F)c4)cc3)[C@@H]2C1	-1.5
CC(=O)NC[C@@H]1[C@@H](c2ccc(-c3ccccc3F)cc2)[C@@H](CO)N1C(C)=O	3.6
O=C(NC1CCCC1)N1CC(=O)N2[C@H](CO)[C@@H](c3ccc(-c4ccc(F)cc4)cc3)[C@H]2C1	2.4
CCC(=O)N1[C@H](CO)[C@@H](c2ccccc2)C12CN(C(=O)CN1CCOCC1)C2	0.55
O=C(c1ccccn1)N1[C@@H](CO)[C@@H](c2ccccc2)C12CN(Cc1ccccc1F)C2	0.85
O=C(NC1CCCC1)N1CCCCN2[C@@H](CO)[C@H](c3ccc(-c4cccnc4)cc3)[C@@H]2C1	-2.9
